Results filed as inconclusive are left out. A number with no mark means an inactive call. Calls of active or inactive are those of the source. The call rests on the fitted dose curve; in most records, active means well fitted inhibition curve with a large enough effect; inconclusive means small, poorly fitted or top-dose-only effect; inactive means flat fitted curve, though single readings scatter.
Potency means the concentration at half of the fitted maximal effect.

The first test deals with CP269. In words: qHTS profiling for inhibitors of Plasmodium falciparum proliferation (AID 504749). Further: nearly all actives have a fitted effect of over 60% in size.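 On activity, negative = inhibition: 0% = DMSO vehicle and full inhibition = artemisinin control.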 The following applies: P. falciparum in erythrocytes, SYBR Green DNA, 72 h; series mostly up to 28.7 µM; activity, negative = inhibition: at the top concentration. The essentials: (§1)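 In a 72 h erythrocytic culture (37 C, humidified, 5% CO2) at 2.5% hematocrit and 0.3% starting parasitemia, compounds were tested; SYBR Green I in detergent lysis buffer stained parasite DNA overnight.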
Take `Cc1ccc(C(C)(C)c2ccc(C)cc2)cc1`: the “activity, negative = inhibition” value is 2.48%.
On the same count and under the same terms, in the case of `N[C@H](CC(=O)O)C(=O)O` it was -0.259%; in that of `O=C(O)COc1ccc(CCNS(=O)(=O)c2ccccc2)s1`, -3.49%.
As to `O=S(=O)(O)CCCS(=O)(=O)O`, the “activity, negative = inhibition” value is 1.54%.
With `COC(=O)c1ccccc1O`, the “activity, negative = inhibition” value is -17.1%.
As to `CC1(O)CCC(C(C)(C)O)CC1` (stereo not drawn), the “activity, negative = inhibition” value was -1.68%.
Same read-out and setting: in the case of `COc1ccc(/C=C/C(=O)O)cc1` it was -10.6%.
Same read-out and setting: under `CC(=O)Nc1c(I)c(C(=O)O)c(I)c(N(C)C(C)=O)c1I` stands -1.16%; under `Nc1ncnc2c1ncn2[C@H]1CC[C@@H](CO)O1`, -4.3%; under `COC(=O)C(CN)c1c[nH]c2ccc(OC)cc12` (stereo not drawn), -1.45%.
Same read-out and setting: under `CC/C(=C(/CC)c1ccc(OP(=O)(O)O)cc1)c1ccc(OP(=O)(O)O)cc1` stands -6.18%.
`CN1c2c(nc(N)[nH]c2=O)NCC1CNc1ccc(C(=O)NC(CCC(=O)O)C(=O)O)cc1` (stereo not drawn): the “activity, negative = inhibition” value was 1.1%.
Turning to `CC(C)(CO)[C@@H](O)C(=O)NCCC(=O)NCCSSCCNC(=O)CCNC(=O)[C@H](O)C(C)(C)CO`, the “activity, negative = inhibition” value is 10.8%.
The same measure, in the same setting: under `CCCC(=O)O` stands 1.18%.
Still for that read-out and setting: in the case of `CCSc1ccc2c(c1)N(CCCN1CCN(C)CC1)c1ccccc1S2` it was -13.2% [at 12.8 µM].
In the case of `CC1=CC(=C(c2ccc(N)cc2)c2ccc(N)cc2)C=CC1=N`, the Potency was 4260 nM (active).
With `CC1=CC(=O)NS(=O)(=O)O1`, the “activity, negative = inhibition” value was -1.4%.
For the molecule `CC1CCCCN1CCCOC(=O)c1ccccc1` (stereo not drawn), the “activity, negative = inhibition” value is 0.621%.
Turning to `COC(=O)CC[C@H](N)C(=O)O`, the “activity, negative = inhibition” value was 5.09%.
Consider `C[C@H](CCC(=O)O)[C@H]1CC[C@H]2[C@@H]3CC[C@@H]4C[C@H](O)CC[C@]4(C)[C@H]3C[C@H](O)[C@]12C`, for which the “activity, negative = inhibition” value was -5.4%.
As to `CO`, the “activity, negative = inhibition” value was -1.78%.
Still for that read-out and setting: in the case of `C=CCN1CCCC1CNC(=O)c1cc(S(N)(=O)=O)cc(OC)c1OC` (stereo not drawn) it was -0.635%.
As to `CC/C=C\C/C=C\C/C=C\C/C=C\C/C=C\C/C=C\CCC(=O)O`, the “activity, negative = inhibition” value is -7.8%.
For `COc1cc2c(cc1OC)[C@@H](Cc1cc(OC)c(OC)c(OC)c1)[N+](C)(CCCOC(=O)CC/C=C/CCC(=O)OCCC[N+]1(C)CCc3cc(OC)c(OC)cc3[C@H]1Cc1cc(OC)c(OC)c(OC)c1)CC2` (stereo partly drawn), the “activity, negative = inhibition” value was -5.23%.
The same measure, in the same setting: under `CCCOC(=O)c1ccccc1O` stands -6.68%; under `CC/C=C\C/C=C\C/C=C\CCCCCCCC(=O)O`, -4.88%.
Still for that read-out and setting: in the case of `NC(=O)[C@H]1O[C@@H](O)[C@H](O)[C@@H](O)[C@@H]1O` it was -4.86%.
On the same count and under the same terms, under `CCCCCCCCCCCCOCCCN` stands 0.153%; under `CC(C)(C)c1ccc2c(S(=O)(=O)O)c(C(C)(C)C)ccc2c1`, -2.74%.
Turning to `COC(=O)CCC[N+](C)(C)C`, the “activity, negative = inhibition” value is 1.57%.
For `CNC(=O)OCc1cccc(COC(=O)NC)n1`, the “activity, negative = inhibition” value was 9.31%.
Turning to `O=C(NCCNCC(O)COc1ccc(O)cc1)N1CCOCC1` (stereo not drawn), the “activity, negative = inhibition” value was -2.95%.
On the same count and under the same terms, in the case of `OC[C@H]1O[C@@H]2O[C@H]3[C@H](O)[C@@H](O)[C@@H](O[C@H]4[C@H](O)[C@@H](O)[C@@H](O[C@H]5[C@H](O)[C@@H](O)[C@@H](O[C@H]6[C@H](O)[C@@H](O)[C@@H](O[C@H]7[C@H](O)[C@@H](O)[C@@H](O[C@H]1[C@H](O)[C@H]2O)O[C@@H]7CO)O[C@@H]6CO)O[C@@H]5CO)O[C@@H]4CO)O[C@@H]3CO` it was -0.139%; in that of `CCCCCCCCCCCCCCCCCCCCCC(=O)Nc1ccn([C@@H]2O[C@H](CO)[C@@H](O)[C@@H]2O)c(=O)n1`, -5.47%.
For the molecule `CCCCCCCCCCCCCCCCCC[N+](C)(C)CCC[Si](OC)(OC)OC`, the “activity, negative = inhibition” value is -0.143%.
On the same count and under the same terms, under `OB(O)O` stands 6.53%; under `CCOc1ccc(NC(=S)Nc2ccc(OCC)cc2)cc1`, -4.69%; under `CC(C)c1nc(N(C)S(C)(=O)=O)nc(-c2ccc(F)cc2)c1/C=C/C(O)CC(O)CC(=O)O` (stereo not drawn), 3.16%.
Regarding `O=C(/C=C/c1cccc(F)c1)NC1CC1`, the “activity, negative = inhibition” value is -0.928%.

In the next test the test system is CP286. Described as above. The following applies: P. falciparum in erythrocytes, SYBR Green DNA, 72 h; series mostly up to 28.7 µM; activity, negative = inhibition: at the top concentration. The gist of the method:
as §1
On to `Cc1ccc(C(C)(C)c2ccc(C)cc2)cc1`, for which the “activity, negative = inhibition” value was 1.92%.
The same measure, in the same setting: under `N[C@H](CC(=O)O)C(=O)O` stands -1.19%; under `O=C(O)COc1ccc(CCNS(=O)(=O)c2ccccc2)s1`, 0.25%.
The same measure, in the same setting: under `O=S(=O)(O)CCCS(=O)(=O)O` stands 0.933%; under `COC(=O)c1ccccc1O`, 0.242%.
`CC1(O)CCC(C(C)(C)O)CC1` (stereo not drawn): the “activity, negative = inhibition” value was -0.386%.
Still for that read-out and setting: under `COc1ccc(/C=C/C(=O)O)cc1` stands 0.77%; under `CC(=O)Nc1c(I)c(C(=O)O)c(I)c(N(C)C(C)=O)c1I`, -2.81%; under `Nc1ncnc2c1ncn2[C@H]1CC[C@@H](CO)O1`, -0.159%.
With `COC(=O)C(CN)c1c[nH]c2ccc(OC)cc12` (stereo not drawn), the “activity, negative = inhibition” value is -4.74%.
Take `CC/C(=C(/CC)c1ccc(OP(=O)(O)O)cc1)c1ccc(OP(=O)(O)O)cc1`: the “activity, negative = inhibition” value was 0.18%.
With `CN1c2c(nc(N)[nH]c2=O)NCC1CNc1ccc(C(=O)NC(CCC(=O)O)C(=O)O)cc1` (stereo not drawn), the “activity, negative = inhibition” value was -0.535%.
On the same count and under the same terms, under `CC(C)(CO)[C@@H](O)C(=O)NCCC(=O)NCCSSCCNC(=O)CCNC(=O)[C@H](O)C(C)(C)CO` stands 0.976%; under `CCCC(=O)O`, 0.0902%; under `CCSc1ccc2c(c1)N(CCCN1CCN(C)CC1)c1ccccc1S2`, -19.9% [at 12.8 µM].
Take `CC1=CC(=C(c2ccc(N)cc2)c2ccc(N)cc2)C=CC1=N`: the Potency is 1410 nM (active).
Consider `CC1=CC(=O)NS(=O)(=O)O1`, for which the “activity, negative = inhibition” value is 2.19%.
The same measure, in the same setting: in the case of `CC1CCCCN1CCCOC(=O)c1ccccc1` (stereo not drawn) it was -8.35%.
With `COC(=O)CC[C@H](N)C(=O)O`, the “activity, negative = inhibition” value was -0.605%.
On the same count and under the same terms, in the case of `C[C@H](CCC(=O)O)[C@H]1CC[C@H]2[C@@H]3CC[C@@H]4C[C@H](O)CC[C@]4(C)[C@H]3C[C@H](O)[C@]12C` it was 0.0624%.
Regarding `CO`, the “activity, negative = inhibition” value was -5.9%.
With `C=CCN1CCCC1CNC(=O)c1cc(S(N)(=O)=O)cc(OC)c1OC` (stereo not drawn), the “activity, negative = inhibition” value was -5.44%.
On the same count and under the same terms, under `CC/C=C\C/C=C\C/C=C\C/C=C\C/C=C\C/C=C\CCC(=O)O` stands -2.92%.
Take `COc1cc2c(cc1OC)[C@@H](Cc1cc(OC)c(OC)c(OC)c1)[N+](C)(CCCOC(=O)CC/C=C/CCC(=O)OCCC[N+]1(C)CCc3cc(OC)c(OC)cc3[C@H]1Cc1cc(OC)c(OC)c(OC)c1)CC2` (stereo partly drawn): the “activity, negative = inhibition” value was -19.8%.
As to `CCCOC(=O)c1ccccc1O`, the “activity, negative = inhibition” value is -0.0619%.
Still for that read-out and setting: in the case of `CC/C=C\C/C=C\C/C=C\CCCCCCCC(=O)O` it was -10.1%; in that of `NC(=O)[C@H]1O[C@@H](O)[C@H](O)[C@@H](O)[C@@H]1O`, 0.949%; in that of `CCCCCCCCCCCCOCCCN`, 0.54%.
Still for that read-out and setting: under `CC(C)(C)c1ccc2c(S(=O)(=O)O)c(C(C)(C)C)ccc2c1` stands 2.37%.
As for `COC(=O)CCC[N+](C)(C)C`, the “activity, negative = inhibition” value was -0.726%.
Still for that read-out and setting: in the case of `CNC(=O)OCc1cccc(COC(=O)NC)n1` it was 0.748%.
On to `O=C(NCCNCC(O)COc1ccc(O)cc1)N1CCOCC1` (stereo not drawn), for which the “activity, negative = inhibition” value is 1.34%.
For `OC[C@H]1O[C@@H]2O[C@H]3[C@H](O)[C@@H](O)[C@@H](O[C@H]4[C@H](O)[C@@H](O)[C@@H](O[C@H]5[C@H](O)[C@@H](O)[C@@H](O[C@H]6[C@H](O)[C@@H](O)[C@@H](O[C@H]7[C@H](O)[C@@H](O)[C@@H](O[C@H]1[C@H](O)[C@H]2O)O[C@@H]7CO)O[C@@H]6CO)O[C@@H]5CO)O[C@@H]4CO)O[C@@H]3CO`, the “activity, negative = inhibition” value is -0.0894%.
For the molecule `CCCCCCCCCCCCCCCCCCCCCC(=O)Nc1ccn([C@@H]2O[C@H](CO)[C@@H](O)[C@@H]2O)c(=O)n1`, the “activity, negative = inhibition” value is 0.937%.
Same read-out and setting: under `CCCCCCCCCCCCCCCCCC[N+](C)(C)CCC[Si](OC)(OC)OC` stands -0.157%; under `OB(O)O`, -0.207%; under `CCOc1ccc(NC(=S)Nc2ccc(OCC)cc2)cc1`, 3.01%.
Still for that read-out and setting: under `CC(C)c1nc(N(C)S(C)(=O)=O)nc(-c2ccc(F)cc2)c1/C=C/C(O)CC(O)CC(=O)O` (stereo not drawn) stands 0.622%; under `O=C(/C=C/c1cccc(F)c1)NC1CC1`, -5.56%.

The values above are taken from PubChem BioAssay (NCATS).
